Bioassay records from PubChem.
An excerpt weighted towards active compounds, which were near 3.4% of everything screened.
Cardio protect – protects H9c2 cardiomyocytes from peroxide injury | H2O2 injury protection, ATPLite, 2 h | protection from H2O2 cell death, % at 20 µM | 0.63% of 360,000 active;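 active means compounds giving at least 50% protection of heart cells from peroxide-induced death in the single-dose screen, raw or plate-pattern-corrected value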
GalR3 antag – blocks the human galanin receptor 3; HEK293 GalR3-CNG cAMP membrane potential fluorescence; galR3 body fused to GalR1 C-terminus; inhibition, % at 3 µM; 0.44% of 360,000 active; AID 651719;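 active means inhibition above the screen-wide average plus 3 SD, cut at about 13% in these data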;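 further: forskolin and galanin both at EC90 stimulate the cells; cAMP rise reported by CNG channel membrane potential dye signal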
Gli-Sufu block – Gli-Sufu pathway antagonism; Sufu-KO-LIGHT fibroblasts, Gli luciferase reporter luminescence; 0.74% of 340,000 active; inhibition, % at 5 µM;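 active means inhibition above about 55%, limit read from the data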
GAA850 FXN act – increases GAA850 frataxin promoter reporter activity. HEK293 lucGAA850 FXN promoter luciferase reporter, 24 h; percent of 10 µM SAHA response. 0.56% of 360,000 active. activation, % at 6 µM;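 active means activation above the average of all compounds screened plus 3 SD, cutoff fixed separately per campaign, cut at about 7.5% in these data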
SMARCA2 act – increases SMARCA2 function in MMTV reporter cells | activation, % at 9.1 µM | MG213 cells, MMTV-luciferase reporter, dexamethasone, overnight | 1% of 370,000 active | AID 652017; in the data active means activation above about 7.8%
NR2F2 inh – NR2F2 (human) inhibition, primary screen; 0.7% of 370,000 active; P24468; HEK293T NGFI-A luciferase reporter, luminescence; inhibition, % at 8.6 µM;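 active means inhibition above a per-plate cutoff, mean inhibition of test wells between control levels plus 3 SD, cut at about 38% in these data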;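 further: cells cotransfected with COUP-TFII expression vector driving the NGFI-A reporter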
Target sequence (P24468 whole entry, looked up): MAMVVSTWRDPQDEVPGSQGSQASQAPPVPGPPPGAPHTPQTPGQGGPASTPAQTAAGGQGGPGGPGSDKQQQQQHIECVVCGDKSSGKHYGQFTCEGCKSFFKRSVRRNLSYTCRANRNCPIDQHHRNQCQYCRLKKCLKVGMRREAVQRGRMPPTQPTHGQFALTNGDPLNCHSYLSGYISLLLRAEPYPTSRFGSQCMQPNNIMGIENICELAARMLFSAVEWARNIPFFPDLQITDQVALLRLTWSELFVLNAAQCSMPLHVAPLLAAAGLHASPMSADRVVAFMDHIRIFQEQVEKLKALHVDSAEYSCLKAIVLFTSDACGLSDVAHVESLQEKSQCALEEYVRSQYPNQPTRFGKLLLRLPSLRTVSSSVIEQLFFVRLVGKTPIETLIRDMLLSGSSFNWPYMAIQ
SMARCA2 conf – confirmation of SMARCA2 (BRM) function activators; 30% of 3,500 active; AID 652260; shares compounds with SMARCA2 act; MG213 cells, MMTV-luciferase with dexamethasone, luminescence, overnight; MG213 cells expressing E1A, Rb sequestered; DMSO wells 0%, reference activator 100%; activation, % at 9.1 µM;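 active means activation above its plate's cutoff, the mean activation of tested wells plus 3 SD, cut at about 7.9% in these data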
GAL4-VP16 Luc – activates GAL4-VP16 luciferase, flagging SMARCA2 activator hits; shares compounds with SMARCA2 act; HEK293 GAL4-VP16 pG5luc reporter, luciferase luminescence; scaled: DMSO wells 0%, SAHA wells 100%; activation, % at 9.1 µM; 41% of 3,500 active;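 active means activation above the solvent-only control well mean plus 3 SD, averaged across control plates, cut at about 5.2% in these data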
Numbers stand for hits.

What do the screens show for `CC(Oc1ccc(Cl)cc1Cl)C(=O)Nc1ccc(O)cc1` (centres undefined)?
Cardio protect: inactive; GalR3 antag: inactive; Gli-Sufu block: inactive; GAA850 FXN act: inactive; SMARCA2 act: inactive; NR2F2 inh: inactive

How did CC(=O)Nc1ccc(-c2nc3c(C)cccc3[nH]2)cc1 do in these assays?
Cardio protect: inactive; GalR3 antag: inactive; Gli-Sufu block: inactive; GAA850 FXN act: inactive; SMARCA2 act: 13; NR2F2 inh: inactive; SMARCA2 conf: 20; GAL4-VP16 Luc: 17

How did COc1ccc(C(CNC(=O)c2ccc3c(c2)OCCO3)N(C)C)cc1 (centres undefined) do in these assays?
Cardio protect: inactive; GalR3 antag: inactive; Gli-Sufu block: inactive; GAA850 FXN act: inactive; SMARCA2 act: inactive; NR2F2 inh: inactive

Results for O=C(/C=C/c1ccc(Cl)cc1Cl)N1CCN(c2ccc([N+](=O)[O-])c(N3CCOCC3)c2)CC1 ?
Cardio protect: inactive; GalR3 antag: inactive; Gli-Sufu block: inactive; GAA850 FXN act: inactive; SMARCA2 act: 9.9; NR2F2 inh: inactive; SMARCA2 conf: inactive; GAL4-VP16 Luc: inactive

Results for O=C1NC(c2ccccc2Br)=N/C1=C\c1ccco1 ?
Cardio protect: inactive; GalR3 antag: inactive; Gli-Sufu block: inactive; GAA850 FXN act: inactive; SMARCA2 act: 14; NR2F2 inh: inactive; SMARCA2 conf: 9.6; GAL4-VP16 Luc: 7.3

How did C/C(CC(=O)Nc1cc(C)ccn1)=N\NC(=O)c1ccc(C(C)(C)C)cc1 do in these assays?
Cardio protect: inactive; GalR3 antag: inactive; Gli-Sufu block: inactive; GAA850 FXN act: inactive; SMARCA2 act: inactive; NR2F2 inh: inactive

Results for CC(=O)Nc1cccc(C(=O)OCC(=O)NNC(=O)c2ccc([N+](=O)[O-])cc2)c1 ?
Cardio protect: inactive; GalR3 antag: inactive; Gli-Sufu block: inactive; GAA850 FXN act: inactive; SMARCA2 act: inactive; NR2F2 inh: inactive

How did O=C(COC(=O)c1nc(Cl)c(Cl)c(Cl)c1Cl)c1ccc[nH]1 do in these assays?
Cardio protect: inactive; GalR3 antag: inactive; Gli-Sufu block: inactive; GAA850 FXN act: inactive; SMARCA2 act: 9.3; NR2F2 inh: inactive; SMARCA2 conf: 20; GAL4-VP16 Luc: inactive

Results for CCC(=O)Nc1nn(CC(C)C)c2nc3ccc(C)cc3cc12 ?
Cardio protect: inactive; GalR3 antag: inactive; Gli-Sufu block: inactive; GAA850 FXN act: inactive; SMARCA2 act: inactive; NR2F2 inh: inactive

Results for O=c1c2ccccc2nnn1CSc1ccccc1F ?
Cardio protect: inactive; GalR3 antag: inactive; Gli-Sufu block: inactive; GAA850 FXN act: inactive; SMARCA2 act: 11.2; NR2F2 inh: inactive; SMARCA2 conf: inactive; GAL4-VP16 Luc: 13.5

How did COc1ccc(C(=O)NC(=O)Nc2cc(C)ccn2)cc1 do in these assays?
Cardio protect: inactive; GalR3 antag: inactive; Gli-Sufu block: inactive; GAA850 FXN act: inactive; SMARCA2 act: 12; NR2F2 inh: inactive; SMARCA2 conf: inactive; GAL4-VP16 Luc: inactive

Results for COc1ccccc1Cn1c(C)nc2ccccc21 ?
Cardio protect: inactive; GalR3 antag: inactive; Gli-Sufu block: inactive; GAA850 FXN act: inactive; SMARCA2 act: inactive; NR2F2 inh: inactive

How did O=C(N/N=C\c1ccccn1)c1ccccc1O do in these assays?
Cardio protect: inactive; GalR3 antag: inactive; Gli-Sufu block: inactive; GAA850 FXN act: inactive; SMARCA2 act: 13.3; NR2F2 inh: inactive; SMARCA2 conf: inactive; GAL4-VP16 Luc: 11.2

How did COc1cccc(-c2nnc(NC(=O)c3cccc(F)c3)o2)c1 do in these assays?
Cardio protect: inactive; GalR3 antag: inactive; Gli-Sufu block: inactive; GAA850 FXN act: inactive; SMARCA2 act: inactive; NR2F2 inh: inactive

Results for COc1ccc(S(=O)(=O)N2CC(O)CC2C(=O)Nc2cccnc2)cc1 (centres undefined) ?
Cardio protect: inactive; GalR3 antag: inactive; Gli-Sufu block: inactive; GAA850 FXN act: inactive; SMARCA2 act: inactive; NR2F2 inh: inactive
